Each structure is given as a SMILES string. The campaign covered roughly 330,000 compounds. About 1,700 (0.52%) were called active.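 How the source made its calls: active means GFP response versus DMSO above a set limit, roughly screen mean plus 3 SD (cut at about 180% in these data); inconclusive means fewer than 70 cells counted for a yeast strain; inactive means the rest.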 The sample as a whole holds a higher share of actives than the screen did.

This assay is described as follows: TOR pathway GLN3 branch reporter MEP2-GFP changes – S. cerevisiae, multiplex flow cytometry, MLPCN library, primary screen (AID 2016).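 Further: median GFP fluorescence of the barcode-gated MEP2-GFP cells per well.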 Particulars: S. cerevisiae MEP2-GFP strain, 3 h, at 10 µM, stronger effect = higher value, 100% = DMSO control level.
Regarding `Cc1nnc(N(Cc2ccco2)C(=O)c2ccno2)s1`, the GFP response vs DMSO is 99% (inactive).

As for `CCOc1ccc(C(C(=O)NC2CCCC2)N(C(=O)c2snc(C(N)=O)c2N)C2CCCC2)cc1` (stereo not given), the GFP response vs DMSO was 113% (inactive).

Regarding `CCC(=O)Nc1ccc(C(=O)N2CCN(C(=O)c3ccco3)CC2)cc1`, the GFP response vs DMSO was 104% (inactive).

In the case of `Cc1cccc(C)c1NC(=O)CS(=O)CC(=O)N1CCN(c2ccccc2)CC1` (stereo not given), the GFP response vs DMSO was 102% (inactive).

With `COCCN(C(=O)CCC(=O)Nc1ccccn1)C(C(=O)NCCC(C)C)c1ccc(OC)cc1` (stereo not given), the GFP response vs DMSO is 107% (inactive).

`Cc1ccc(S(=O)(=O)c2nnn3c2nc(N2CCN(c4ccccn4)CC2)c2ccccc23)cc1`: the GFP response vs DMSO is 112% (inactive).

As to `Cc1ccc(S(=O)(=O)Oc2ccc(/C=N/NC(=O)c3c(Cl)cnn3C)cc2)cc1`, the GFP response vs DMSO was 98.8% (inactive).

For `COc1ccccc1NC(=O)C[n+]1ccccc1`, the GFP response vs DMSO was 108% (inactive).

As for `COc1ccc(S(=O)(=O)NCC(c2ccco2)N2CCOCC2)cc1` (stereo not given), the GFP response vs DMSO was 97.3% (inactive).

`Cc1ccc(C(=O)Nc2ccn(C)n2)cc1`: the GFP response vs DMSO is 109% (inactive).

Consider `CCOC(=O)Cc1csc(NC(=O)CN(C)S(=O)(=O)c2ccc3c(c2)CCC(=O)N3)n1`, for which the GFP response vs DMSO was 96% (inactive).

Regarding `COc1ccc(S(=O)(=O)NC(C)C(=O)NCc2ccncc2)cc1Cl` (stereo not given), the GFP response vs DMSO was 102% (inactive).

As to `CCC1(C)Cc2c(sc3[nH]c(=S)n(Cc4ccccc4)c(=O)c23)CO1` (stereo not given), the GFP response vs DMSO was 234% [may fluoresce violet] (active).

On to `C=CCNC(=O)C12CC3CC(C1)CC(C(=O)NCC=C)(C3)C2`, for which the GFP response vs DMSO was 106% (inactive).

For `CCOc1ccc2nc(N(CCCN(C)C)C(=O)c3ccc(C(=O)c4ccccc4)cc3)sc2c1`, the GFP response vs DMSO is 104% (inactive).

As for `CCCCCCCCCCCCCCCC(=O)OC/C=C(C)/C=C/C=C(C)/C=C/C1=C(C)CCCC1(C)C`, the GFP response vs DMSO is 107% (inactive).

Consider `C/C(=N/NS(=O)(=O)c1ccccc1)c1ccc(NC(=O)C(F)(F)F)cc1`, for which the GFP response vs DMSO was 219% (active).

Consider `Cc1ccc(OCC(=O)Nc2ccc(N3CCN(C(=O)c4ccco4)CC3)cc2)c(C)c1`, for which the GFP response vs DMSO is 229% [may fluoresce violet] (active).

As for `CN(CCO)Cc1csc2ccc(Br)cc12`, the GFP response vs DMSO was 112% (inactive).

Turning to `CSc1nc2nc3c(c(=O)n2[nH]1)CCC3`, the GFP response vs DMSO was 95.3% (inactive).

In the case of `CC12CCC(=O)N1C(C(=O)NCCN1C(=O)S/C(=C\c3ccccc3F)C1=O)CS2` (stereo not given), the GFP response vs DMSO was 107% (inactive).

Take `CCCCc1c(O)nc2n(c1=O)CCS2`: the GFP response vs DMSO was 92.6% (inactive).

In the case of `COCc1cc(=O)n2[nH]c(C)c(-c3ccccc3)c2n1`, the GFP response vs DMSO is 97.4% (inactive).

With `CN(Cc1ccc(F)cc1)C(=O)CN1C(=O)c2ccccc2S1(=O)=O`, the GFP response vs DMSO was 95% (inactive).

In the case of `CCOc1ccc(CCNC(=O)C(CC)n2nc(C)n3c(cc4sccc43)c2=O)cc1OCC` (stereo not given), the GFP response vs DMSO is 105% (inactive).

For the compound `O=C(N/N=C/c1cccnc1)c1ccc(NC(=O)c2ccc(F)cc2)cc1`, the GFP response vs DMSO was 99.6% (inactive).

On to `COc1c(C)c2c(c(O)c1C/C=C(\C)CCC(=O)O)C(=O)OC2`, for which the GFP response vs DMSO was 297% [may fluoresce violet] (active).

Regarding `COc1cccc(-c2nc(CS(=O)(=O)CC(=O)NCCc3ccc(OC)c(OC)c3)c(C)o2)c1`, the GFP response vs DMSO is 98.7% (inactive).

On to `Cc1cc(C)c(S(=O)(=O)NCCCN2CCOCC2)cc1Br`, for which the GFP response vs DMSO was 103% (inactive).

As for `C[n+]1ccc(/C=C/c2c[nH]c3ccccc23)cc1`, the GFP response vs DMSO is 403% (active).

As for `Cc1ccc(-c2nc(CS(=O)(=O)CC(=O)NCc3ccc4c(c3)OCO4)c(C)o2)cc1`, the GFP response vs DMSO is 102% (inactive).

Regarding `Brc1ccc2c(c1)[C@H]1OCC[C@H]1[C@@H](c1cccs1)N2`, the GFP response vs DMSO was 102% (inactive).

As to `COC(=O)C[n+]1cccc2ccccc21`, the GFP response vs DMSO was 221% (active).

As to `Cc1noc(C)c1-c1nc(CSc2ccc(Cl)cc2)no1`, the GFP response vs DMSO is 105% (inactive).

In the case of `CCOC(=O)c1c(NC(=O)CSc2nnc(CN3CCOCC3)n2C)sc2c1CCCC2`, the GFP response vs DMSO was 99.8% (inactive).

Consider `O=C(COc1ccc(Cl)cc1)Nc1ccccc1CO`, for which the GFP response vs DMSO is 98.3% (inactive).

Regarding `CCCC(=O)N(CCc1ccccc1)Cc1nc2ccccc2c(=O)[nH]1`, the GFP response vs DMSO is 85.6% (inactive).

Consider `COc1ccccc1C(=O)NCC(=O)OCC(=O)Nc1nnc(-c2ccccc2)o1`, for which the GFP response vs DMSO is 99.7% (inactive).

`Cn1c2ccccc2c2c(C(=O)N3CCN(c4ccc(F)cc4)CC3)cn(C3CCCC3)c(=O)c21`: the GFP response vs DMSO was 116% (inactive).

`O=C(CSc1nnnn1-c1ccc(O)cc1)c1ccc(F)cc1`: the GFP response vs DMSO is 106% (inactive).

Regarding `CCOC(=O)c1c(CN(C)C)n(-c2ccccc2)c2cc(Br)c(O)cc12`, the GFP response vs DMSO was 96.5% (inactive).

Consider `CC(=O)NCC(=O)N1CCC(n2nccc2NC(=O)CCCc2ccccc2)CC1`, for which the GFP response vs DMSO was 95.6% (inactive).

`O=S(=O)(NCC1CN(S(=O)(=O)c2ccc3c(c2)OCCO3)C1)c1c(F)cccc1F`: the GFP response vs DMSO is 103% (inactive).

For the compound `O=C(NCc1ccco1)/C(=C/c1ccco1)NC(=O)c1ccccc1`, the GFP response vs DMSO was 206% [may fluoresce violet] (active).

In the case of `CCOc1ccc(Br)cc1CSC(=N)N`, the GFP response vs DMSO was 103% (inactive).

On to `CC(=O)NC(CC(=O)Nc1ccc(S(=O)(=O)N2CCOCC2)cc1)c1ccccc1` (stereo not given), for which the GFP response vs DMSO was 95.3% (inactive).

`COc1ccc(NS(=O)(=O)c2cc(C(=O)Nc3ccccc3C(=O)O)ccc2C)cc1`: the GFP response vs DMSO is 95.4% (inactive).

As to `C/C(=N\NC(=O)c1cccnc1)c1ccc(-c2ccccc2)cc1`, the GFP response vs DMSO is 189% [may fluoresce violet] (active).

Consider `COCC1CCN(C(=O)c2ccc3oc(Cc4ccccc4)nc3c2)C1` (stereo not given), for which the GFP response vs DMSO is 101% (inactive).

Regarding `CCC1(C)Cc2c(sc3nnn(CC(=O)Nc4ccc(Cl)cc4)c(=O)c23)CO1` (stereo not given), the GFP response vs DMSO is 104% (inactive).

Turning to `CCCCCn1c(=O)[nH]c2cc(C(=O)NCCCN3CCCCC3C)ccc2c1=O` (stereo not given), the GFP response vs DMSO was 127% (inactive).

As to `O=C(O)c1cc(S(=O)(=O)NC2CCCc3ccccc32)ccc1O` (stereo not given), the GFP response vs DMSO was 232% [may fluoresce violet] (active).

As to `Nc1nc(SCC(=O)Nc2ccc(Cl)c([N+](=O)[O-])c2)n[nH]1`, the GFP response vs DMSO is 106% (inactive).

In the case of `COc1cccc(N(C(=O)CNC(=O)c2ccco2)C(C(=O)NC2CCCCC2)c2cccnc2)c1` (stereo not given), the GFP response vs DMSO is 104% (inactive).

Take `CC(C)(C)C(=O)/C(C#N)=C/c1ccc(O)cc1`: the GFP response vs DMSO is 95.4% (inactive).

As to `Cc1cccc(NC(=O)c2cccc(C(=O)Nc3cccc(C)c3C)n2)c1C`, the GFP response vs DMSO was 181% [may fluoresce violet] (active).

On to `CCOC(=O)C(CC)Sc1ncnc2c1nnn2-c1ccc(F)cc1` (stereo not given), for which the GFP response vs DMSO was 191% (active).

On to `Cc1cc(NS(=O)(=O)c2ccc(NC(=O)c3cccc(OC(F)F)c3)cc2)nc(C)n1`, for which the GFP response vs DMSO is 92% (inactive).

As to `O=C(CC1SC(=Nc2ccccc2F)N(CCN2CCOCC2)C1=O)Nc1ccc(F)cc1F` (stereo not given), the GFP response vs DMSO is 177% (active).

Take `Cc1cccc(C)c1NC(=O)c1ccc(CN2CCc3ccccc3C2)cc1`: the GFP response vs DMSO was 101% (inactive).

Turning to `CCOC(=O)N1CCN(S(=O)(=O)c2ccc(-n3cnnn3)cc2)CC1`, the GFP response vs DMSO was 93.2% (inactive).

Consider `COc1ccc(/C=C/CN2CCN(Cc3ccc(C)cc3)C(CCO)C2)cc1` (stereo not given), for which the GFP response vs DMSO was 104% (inactive).

For the compound `N#Cc1cccc(NC(=O)COC(=O)c2ccccc2C(=O)c2ccc(Cl)c([N+](=O)[O-])c2)c1`, the GFP response vs DMSO is 112% (inactive).

As for `O=C(NCc1ccccc1Cl)C1CCN(S(=O)(=O)N2CCOCC2)CC1`, the GFP response vs DMSO was 93.8% (inactive).

For the compound `Brc1ccccc1C1Nc2cccc3cccc(c23)N1`, the GFP response vs DMSO was 104% (inactive).

Consider `O=C(CCC(=O)N1CCN(S(=O)(=O)c2ccccc2)CC1)NC1CCCc2ccccc21` (stereo not given), for which the GFP response vs DMSO was 108% (inactive).

Turning to `COc1ccc(NC(=O)CN(C)C(=O)CC2CCCCC2)cc1`, the GFP response vs DMSO was 102% (inactive).

On to `CC(=O)C1=C(C)NC(=O)NC1c1ccc2c(c1)OCO2` (stereo not given), for which the GFP response vs DMSO is 179% [may fluoresce violet] (active).

Regarding `O=C(COC(=O)/C=C/c1cccc(Cl)c1)NCCc1ccccc1`, the GFP response vs DMSO was 114% (inactive).

For `O=C(CSc1ncnc2sccc12)N1CCN(C(=O)c2cccs2)CC1`, the GFP response vs DMSO was 105% (inactive).

Turning to `N#CCCN1CCN(S(=O)(=O)c2ccc(S(=O)(=O)NC3CCCCC3)cc2)CC1`, the GFP response vs DMSO is 107% (inactive).

On to `CCOc1ccc2nc(N(CCN(C)C)C(=O)c3ccc4ccccc4c3)sc2c1`, for which the GFP response vs DMSO is 233% [may fluoresce violet] (active).

`CCOC(=O)c1nnn(-c2nonc2-n2cccc2)c1CN1CCOCC1`: the GFP response vs DMSO was 92.2% (inactive).

On to `COc1ccc(C)cc1NC(=O)CN(C)S(=O)(=O)c1ccc2c(c1)n(C)c(=O)c(=O)n2C`, for which the GFP response vs DMSO is 110% (inactive).

In the case of `COC(=O)c1ccc(-c2noc(CN(Cc3ccccn3)CC3CCCO3)n2)cc1` (stereo not given), the GFP response vs DMSO is 102% (inactive).

As for `C[C@H]1CCC(=O)N([C@H](CSc2ccccc2)Cc2ccccc2)CC1`, the GFP response vs DMSO was 93.7% (inactive).

`CCn1c(/C=C/c2ccc([N+](=O)[O-])o2)nc2ccccc2c1=O`: the GFP response vs DMSO was 304% (active).

`Brc1ccc(C2CC(c3ccccc3)=Nc3ccccc3N2)cc1` (stereo not given): the GFP response vs DMSO is 101% (inactive).

For the compound `O=C(Nc1cccnc1Cl)c1cc(-c2cccc(Cl)c2)on1`, the GFP response vs DMSO was 103% (inactive).

For `COc1ccc(CCNc2cc(N3CCN(C(=O)c4ccccc4OC)CC3)ccc2[N+](=O)[O-])cc1OC`, the GFP response vs DMSO is 180% [may fluoresce violet] (active).

As for `CCOc1ccc(NS(=O)(=O)c2ccc(C(=O)NCC(c3ccccc3OC)N3CCCC3)cc2)cc1` (stereo not given), the GFP response vs DMSO was 102% (inactive).

For the compound `O=C(CNC(=O)c1ccccc1)Oc1ccc([N+](=O)[O-])cc1`, the GFP response vs DMSO was 109% (inactive).

In the case of `CCOc1cc(N2CCOCC2)c(OCC)cc1NC(=O)COc1cccc2cccnc12`, the GFP response vs DMSO was 295% [may fluoresce violet] (active).

For `CCCCN1C(=O)c2ccc(C(=O)Nc3ccc(S(=O)(=O)N(C)C)cc3)cc2C1=O`, the GFP response vs DMSO is 87.8% (inactive).

As to `CCN(Cc1cc2cc(C)ccc2[nH]c1=O)S(=O)(=O)c1ccccc1`, the GFP response vs DMSO is 97.6% (inactive).

As to `COC(=O)Nc1ncc(CN2C(=O)c3ccccc3C2=O)s1`, the GFP response vs DMSO was 109% (inactive).

Consider `Cc1nn(C)c(C)c1C(C)NC(=O)c1ccc(OC2CCN(Cc3ccccn3)CC2)cc1` (stereo not given), for which the GFP response vs DMSO is 111% (inactive).

As to `OCC[C@H]1C[C@@H](O)[C@H](O)[C@]2(OCCCc3ccccc32)O1`, the GFP response vs DMSO is 96.7% (inactive).

With `Cc1ccc(F)c(NC(=O)CCc2ccccc2)c1`, the GFP response vs DMSO was 93.7% (inactive).

Turning to `CCCN(CCC)CC(O)COc1ccccc1C(=O)Nc1ccccc1` (stereo not given), the GFP response vs DMSO was 107% (inactive).

These data come from PubChem BioAssay AID2016 (NMMLSC, 2009).
